Only some compounds are listed: those with a hit (about 9% of all), similar ones and a draw of the others.
HPGD block = HPGD (human) dehydrogenase inhibition | P15428 | purified HPGD, NADH fluorescence kinetic, PGE2 substrate | Potency, µM, inactives show at the highest dose activity change, negative = inhibition, most hits filed as inhibitors | 150,000 compounds, 4.3% hits | AID 894; further: potency means the concentration at half of the fitted maximal effect
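NADH formation kinetics: reaction with 30 uM PGE2 and 1 mM NAD+ (final), 20 nM enzyme, Tris-HCl pH 8 with Tween 20, after 15 min compound preincubation at room temperature. Fluorescence change, last versus first of five reads.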
IMPase inh = cell-permeable inhibitors of inositol monophosphatase (IMPase). 120,000 tested, under 10 active. inhibition (IP1 accumulation), % at 46.1 µM. CHO-M1 cells, IP1 accumulation, HTRF TR-FRET ratio. P97697; active means well fitted curve in the direction sought with a large enough effect in the signal ratio, not every such curve was filed as active; inconclusive means small, poorly fitted or top-dose-only effect, or a change in a side signal; inactive means no such curve, though single readings can be large or run the other way; the % refers to the signal ratio;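 further: cells stimulated with carbachol in lithium chloride buffer; plate controls were DMSO basal wells for no effect and reference inhibitor wells for full effect; higher means more IMPase inhibition seen as more IP1 and lower FRET ratio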
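Cellular IMPase inhibition is scored as a rise in cytosolic IP1, detected by competitive TR-FRET between d2-labelled IP1 and a europium anti-IP1 antibody. M1-expressing CHO cells were stimulated with carbachol for 30 min at 37C, with lithium (50 mM LiCl) present in the buffer.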
ALDH1A1 inh = blocks purified human ALDH1A1 activity; AID 1030; P00352; Potency, µM (doses to about 75.3 µM), without a hit: at the highest dose activity, negative = inhibition, hits mostly inhibitors; Purified ALDH1A1, NADH fluorescence, propionaldehyde substrate; 220,000 compounds, 7.3% hits;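 further: potency means the concentration at half of the fitted maximal effect; plate controls were no enzyme wells and a reference inhibitor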
Target sequence (P00352 whole entry, looked up): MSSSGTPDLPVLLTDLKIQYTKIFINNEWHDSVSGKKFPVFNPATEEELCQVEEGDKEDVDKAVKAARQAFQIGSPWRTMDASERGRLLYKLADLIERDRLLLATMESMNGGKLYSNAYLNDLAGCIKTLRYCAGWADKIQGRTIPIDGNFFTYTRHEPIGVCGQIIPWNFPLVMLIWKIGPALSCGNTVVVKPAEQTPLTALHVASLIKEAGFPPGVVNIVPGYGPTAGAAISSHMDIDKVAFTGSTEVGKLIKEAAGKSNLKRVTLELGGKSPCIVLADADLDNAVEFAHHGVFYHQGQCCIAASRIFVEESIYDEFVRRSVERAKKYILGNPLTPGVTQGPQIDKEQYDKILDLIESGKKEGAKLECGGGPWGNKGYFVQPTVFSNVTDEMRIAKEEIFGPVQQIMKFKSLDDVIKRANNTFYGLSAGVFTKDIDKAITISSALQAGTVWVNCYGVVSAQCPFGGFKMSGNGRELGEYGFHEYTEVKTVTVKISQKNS
Numbers without * were called inactive; ? = inconclusive; . = not tested or not shown; [ ] = remark or other dose. Unless noted, the call rests on the fitted dose curve; in most records, active means well fitted inhibition curve with a large enough effect (not every such curve was filed as active); inconclusive means small, poorly fitted or top-dose-only effect, or another doubt; inactive means no such curve, though single readings can be large or run the other way. Unless noted, on the % scale 0 is the no-effect control and ±100 the full control effect.

SMILES	HPGD block	IMPase inh	ALDH1A1 inh
C[C@@H]1NC(=O)c2cc([N+](=O)[O-])cc(I)c2OCC[C@@H](C(N)=O)NC(=O)[C@H](CCC(=O)O)NC1=O	-13.7%	.	-2.0%
CCOC(=O)C1CCN(C(=O)COc2ccc(N(C)S(=O)(=O)c3ccc(C)cc3)cc2)CC1	.	.	17.8µM*
CCCCCCCOC(=O)c1ccc(OC(=O)c2cccnc2)cc1	22.4µM*	-8.1	?
COc1cc(N(C)C)c([N+](=O)[O-])cc1C(=O)NC(C)CNc1ccc([N+](=O)[O-])cc1Cl (stereo not given)	-20.4%	-6.6	1.58µM*
CC(C)OC(=O)c1cccnc1SCc1cc(=O)n2ccccc2n1	-17.3%	7.1	?
O=C(c1ccc(Cn2cc(Br)cn2)cc1)N1N=C(C(F)F)CC1(O)C(F)F (stereo not given)	-7.3%	.	7.8%
CN(C)CCCN(C(=O)c1cccs1)c1nc(-c2ccccc2)cs1	-2.6%	12.6	-1.4%
CCCCCn1c(=O)[nH]c2cc(C(=O)NCCc3ccc(OC)c(OC)c3)ccc2c1=O	-13.9%	-0.6	-4.0%
C=C1CCC(O)C/C1=C\C=C1/CCCC2(C)C1CCC2C(C)/C=C/C(C)C(C)C (stereo not given)	-7.1%	-5.3	3.9%
Cc1ccccc1NC(=O)c1c(C)nc(SCC(=O)OCc2ccccc2)c(C#N)c1-c1ccc(F)cc1	-24.4%	-5.2	?
CCOC(=O)CSc1nc2ccc(N)cc2s1	?	-4.7	20µM*
O=S(=O)(Nc1ccc(Cl)cc1)c1ccc(N2CCOCC2)c(NC(=S)NCCN2CCOCC2)c1	.	.	8.91µM*
O=C(NC1CCCCCC1)C(=S)NC1CCCCC1	.	.	-0.4%
CC(=O)c1ccc(NC(=O)CN2C(=O)CCC2=O)cc1	.	.	5.0%
Cc1ccc(OCCOc2ccc(Br)cc2)c([N+](=O)[O-])n1	10µM*	.	?
Cc1nc2c3ccccc3nc(SCC(=O)N3CC(C)CC(C)C3)n2n1 (stereo not given)	?	9.1	7.08µM*
CCCCn1c(-c2cc(Cl)ccc2OC)n[nH]c1=S	28.2µM*	-11.3	?
CN1CCCN=C1/C=C\c1cccs1	0.2%	8.6[20.6 µM]	5.2%[20.9 µM]
CC(CC(=O)O)CC(=O)Nc1ccccc1C(=O)O (stereo not given)	-16.4%	-1.1	-4.9%
COC(CNC(=O)c1ccc(Cn2c(=S)[nH]c3cc4c(cc3c2=O)OCO4)cc1)OC	.	-4.4	-3.8%
COc1ccc(-n2c(C)cc(C(=O)NC3CCCCC3)c2C)cc1	1.12µM*	10.7	7.94µM*
COCCn1c(=N)c(C(=O)NC(C)c2ccccc2)cc2c(=O)n3cc(C)ccc3nc21 (stereo not given)	.	5.9	.
Cc1ccccc1S(=O)(=O)Nc1nc2ccccc2nc1N1CCc2ccccc2C1	?	-8.4	3.4%
CC(C)(C)NC(=S)NNC(=O)c1cccc(Br)c1	.	.	11.2µM*
COCCCn1c(C)c(C(C)=O)cc(NC(=O)c2ccccc2)c1=O	.	.	2µM*
SMILES	HPGD block	IMPase inh	ALDH1A1 inh
COc1ccc(/C=N/NC(=S)SC)cc1OC	.	.	10µM*
Cc1cccc(Nc2nc(N)c([N+](=O)[O-])c(NCCO)n2)c1	.	.	-6.4%
COc1ccc2ccccc2c1/C=N/O	7.08µM*	3.3	-3.1%
CCCC(c1nnnn1Cc1ccc(F)cc1)N1CCN(C)CC1 (stereo not given)	.	.	-7.6%
CCOC(=O)c1sc2nc(COC(=O)c3c(F)cccc3F)[nH]c(=O)c2c1C	.	.	1.7%
Cc1ccc(OCC(=O)NCCC2=CCCCC2)cc1	-20.0%	.	?
COC(=O)c1ccc(NC(=O)CN2C(=O)CNC2=O)cc1	-19.1%	-2.0	17.8µM*
Cc1ccc(OCCCC(=O)NCc2ccco2)c(C)c1	.	.	-6.9%
O=C(NCc1ccc(Cl)cc1)c1n[nH]c([N+](=O)[O-])c1Cl	.	.	-1.1%
Cc1cc2oc(=O)cc(CN3CCCc4ccccc43)c2cc1C	-18.4%	0.4	25.1µM*
Cc1nc2oc(C(=O)c3ccccc3)c(N)c2c2c1COC(C)(C)C2	-12.0%	-1.6	14.1µM*
CCCCCNS(=O)(=O)c1cc(C)ccc1OC	-7.8%	.	-1.5%
COCC(=O)Nc1sc2c(c1C(=O)OC)CCC(C)C2 (stereo not given)	-9.9%	-16.3	?
COc1ccc(COC(=O)c2[nH]c3c(c2C)C(=O)CC(c2ccc(OC)c(OC)c2)C3)cc1 (stereo not given)	.	8.3	.
O=[N+]([O-])c1ccc2nc(-c3ccccc3)[nH]c2c1	-4.4%	.	7.5%
CCOC(=O)CNC(=O)O[C@@H]1Cc2cc(OC)ccc2O[C@H]1c1cccc(OC)c1	-8.4%	.	4.7%
O=C(Nc1ccc(Br)cn1)c1cccc2c1-c1ccccc1C2=O	.	.	4.3%
O=C1CC(c2ccc(Cl)cc2)Sc2nc(-c3ccc(F)cc3)nn21 (stereo not given)	.	5.7	.
CCCCCOc1ccc(/C=C/C(=O)Nc2sc(C(C)=O)c(C)c2C(=O)OCC)cc1OC	.	-8.7	.
Cc1c(C(=O)OCC(=O)Nc2c(C)n(C)n(-c3ccccc3)c2=O)oc2ccccc12	.	.	7.5%
CC1CN(C(=S)SCCN2Cc3ccccc3C2=O)CC(C)O1 (stereo not given)	-17.2%	10.2	-2.5%
COc1ccccc1NC(=O)CN1CCN(Cc2ccccc2)CC1	1.8%	1.6	10µM*
COc1ccc(S(=O)(=O)Nc2cc3c(cc2N2CCOCC2)n(C)c(=O)n3C)cc1	.	5.3	.
O=c1[nH]c(S)c(/C=C2\C=Nc3ccccc32)s1	.	.	25.1µM*
COCCN(CCOC)c1nc(S(=O)(=O)c2ccc(C)cc2)c(Cl)s1	-8.3%	2.5	-16.1%
SMILES	HPGD block	IMPase inh	ALDH1A1 inh
COc1cc(C(=O)N2CCC(n3c(C)nc4cc(F)ccc43)CC2)cc(OC)c1OC	-12.3%	-5.0	8.1%
COc1cc(NC(=O)Cn2cnc3c2c(=O)n(C)c(=O)n3C)c(OC)cc1Cl	.	-9.6	.
COc1cc(/C=N/N2C(=O)CSC2=S)ccc1O	-17.5%	9.7	28.2µM*
C/C(=C\C(=O)O)C(=O)Nc1nccs1	-10.2%	-5.4	3.5%
CC1(C)CC(=O)C(C=N)=C(O)C1	-0.4%	-4.0	-1.6%
COc1cccc([C@@H]2Oc3ccc(Br)cc3C[C@H]2OC(=O)N[C@H]2CCCc3ccccc32)c1	-7.5%	.	2.0%
COc1ccc(C)cc1N(CC(=O)NC1CCCC1)C(=O)CCC(=O)Nc1cc(C)on1	-0.8%	7.0	16.5%
CCN(CC)c1ccc(C2NCC(c3ccc([N+](=O)[O-])cc3)O2)cc1 (stereo not given)	-11.0%	4.8	0.282µM*
O=C(CC1C(=O)NCCN1Cc1ccc(F)c(F)c1)NCCCn1ccnc1 (stereo not given)	.	.	-9.7%
O=C(CN(CCc1ccccc1)C(=O)CNS(=O)(=O)c1ccc(F)cc1)NCc1ccco1	-0.1%	-3.8	?
CCC(CO)n1c(SCc2cc([N+](=O)[O-])cc3c2OCOC3)nc2ccccc2c1=O (stereo not given)	-13.1%	.	-9.9%
CCOC(=O)N1CCN(Cc2nc3c(c(=O)[nH]c(=O)n3C)n2Cc2cc(C)ccc2C)CC1	10.6%	-3.2	?
O=S(=O)(CC(O)COc1ccccc1Cl)c1ccccc1 (stereo not given)	-2.5%	1.6	7.9%
COc1ccc(NS(=O)(=O)c2cc(NC(=O)Cn3cnc4c3c(=O)n(C)c(=O)n4C)ccc2C)cc1	.	.	-2.1%
